We go through 14 compounds from PMC11062922 (Nature Chemical Biology, 2023).

Where two headings read alike, the source gives them in different places.

Common to all, as to design: species or system human, MV4-11 + K-562 + COLO205 + SK-N-BE2 + OVCAR-8
Assay [1] deals with MAPK14. Particulars: read-out: apparent Kd, n = 1.
The subject of assay [2] is MAPKAPK2. Particulars: read-out: apparent Kd, n = 1.
Assay [3] concerns PHKG2. To be noted: read-out: apparent Kd; compound concentrations:100 nM and 1000 nM (sheet 'Samples'); n = 1.
Assay [4] has as its system PIM2. To be noted: read-out: apparent Kd; compound concentrations:100 nM and 1000 nM (sheet 'Samples'); n = 1.
In assay [5] the test system is PIM3. To be noted: read-out: apparent Kd; compound concentrations:100 nM and 1000 nM (sheet 'Samples'); n = 1.
Assay [6] relates to PKN3. Particulars: read-out: apparent Kd; compound concentrations:100 nM and 1000 nM (sheet 'Samples'); n = 1.
The test system of assay [7] is RIPK2. Particulars: read-out: apparent Kd; compound concentrations:100 nM and 1000 nM (sheet 'Samples'); n = 1.
For assay [8], the system named is PIK3C3. Particulars: read-out: apparent Kd, n = 1.
In assay [9] the test system is STK16. Particulars: read-out: apparent Kd; compound concentrations:100 nM and 1000 nM (sheet 'Samples'); n = 1.
In assay [10] the test system is MAPK7. To be noted: read-out: apparent Kd; compound concentrations: 100 nM and 1000 nM (sheet 'Samples'), CATDS: 1; n = 1.
Assay [11] has as its system MAPK9. Particulars: read-out: apparent Kd; compound concentrations: 100 nM and 1000 nM (sheet 'Samples'), CATDS: 1; n = 1.
Assay [12] deals with MCM5. Particulars: read-out: apparent Kd; compound concentrations:100 nM and 1000 nM (sheet 'Samples'); n = 1.
The subject of assay [13] is NLK. To be noted: read-out: apparent Kd; compound concentrations:100 nM and 1000 nM (sheet 'Samples'); n = 1.
The subject of assay [14] is TNIK. Particulars: read-out: apparent Kd; compound concentrations:100 nM and 1000 nM (sheet 'Samples'); n = 1.
For assay [15], the system named is MDN1. To be noted: read-out: apparent Kd; compound concentrations: 100 nM and 1000 nM (sheet 'Samples'), CATDS: 0.24349694063925101; n = 1.
For assay [16], the system named is RIOK2. To be noted: read-out: apparent Kd; compound concentrations: 100 nM and 1000 nM (sheet 'Samples'), CATDS: 0.23086501182720201; n = 1.
For assay [17], the system named is TGFBR1. Particulars: read-out: apparent Kd; compound concentrations: 100 nM and 1000 nM (sheet 'Samples'), CATDS: 0.25129467412206702; n = 1.
Assay [18] relates to MERTK. To be noted: read-out: apparent Kd; compound concentrations:100 nM and 1000 nM (sheet 'Samples'); n = 1.
The test system of assay [19] is MTHFD1. Particulars: read-out: apparent Kd, n = 1.
Assay [20] has as its system TNK1. Particulars: read-out: apparent Kd; compound concentrations: 100 nM and 1000 nM (sheet 'Samples'), CATDS: 0.618875790720404; n = 1.
The subject of assay [21] is MTOR. To be noted: read-out: apparent Kd; compound concentrations: 100 nM and 1000 nM (sheet 'Samples'), CATDS: 7.1154294212896999E-2; n = 1.
Assay [22] relates to PDGFRB. Particulars: read-out: apparent Kd; compound concentrations: 100 nM and 1000 nM (sheet 'Samples'), CATDS: 5.6462124359458001E-2; n = 1.
For assay [23], the system named is PI4KA. Particulars: read-out: apparent Kd; compound concentrations: 100 nM and 1000 nM (sheet 'Samples'), CATDS: 9.2469758478665204E-2; n = 1.
Assay [24] deals with PI4KB. To be noted: read-out: apparent Kd; compound concentrations: 100 nM and 1000 nM (sheet 'Samples'), CATDS: 6.1584731713773599E-2; n = 1.
Assay [25] deals with PIK3C2A. Particulars: read-out: apparent Kd; compound concentrations: 100 nM and 1000 nM (sheet 'Samples'), CATDS: 5.5656712709310899E-2; n = 1.
Assay [26] relates to PIK3C2B. To be noted: read-out: apparent Kd; compound concentrations: 100 nM and 1000 nM (sheet 'Samples'), CATDS: 0.103549921719069; n = 1.
The test system of assay [27] is PIK3CA. To be noted: read-out: apparent Kd; compound concentrations: 100 nM and 1000 nM (sheet 'Samples'), CATDS: 0.27321348763970998; n = 1.
For assay [28], the system named is PIK3CB. Particulars: read-out: apparent Kd; compound concentrations: 100 nM and 1000 nM (sheet 'Samples'), CATDS: 0.12993654601332599; n = 1.
Assay [29] deals with PIK3CD. Particulars: read-out: apparent Kd; compound concentrations: 100 nM and 1000 nM (sheet 'Samples'), CATDS: 0.40484446782600397; n = 1.
Assay [30] relates to PIK3CG. To be noted: read-out: apparent Kd; compound concentrations: 100 nM and 1000 nM (sheet 'Samples'), CATDS: 0.28339263062776299; n = 1.
Assay [31] relates to PRKDC. Particulars: read-out: apparent Kd; compound concentrations: 100 nM and 1000 nM (sheet 'Samples'), CATDS: 5.8127762202415202E-2; n = 1.
[32] abbreviates: compound concentrations: 100 nM and 1000 nM (sheet 'Samples'), CATDS: 1.
Setting [33] is: compound concentrations:100 nM and 1000 nM (sheet 'Samples').

For `O=c1[nH]c2cc(Nc3ccc(F)cc3F)ccc2n1CC1CCCCC1` [BI00601000], the potency estimated from few doses is 27.6 nM in [1] (compound concentrations: 100 nM and 1000 nM (sheet 'Samples'), CATDS: 0.69333991182184596); 97.2 nM in assay [2] (compound concentrations: 100 nM and 1000 nM (sheet 'Samples'), CATDS: 0.39097535171865).
Take `Cl.Cn1c(=O)c(Oc2ccc(F)cc2F)cc2cnc(NCCS(C)(=O)=O)nc21` [RO3309294-001]: in [1] (setting [32]), the potency estimated from few doses was 344 nM.
`COc1cccc(-c2nc(-c3ccccc3)[nH]c2-c2ccncc2)c1` [SB-610250]: the potency estimated from few doses in [1] (setting [33]) was 1050 nM; in assay [2] (setting [33]) it was 1480 nM; in assay [3], 2340 nM; in assay [4], 1940 nM; in assay [5] it was 1430 nM; in assay [6], 1320 nM. For the same compound, the potency estimated from few doses in [7] is 204 nM.
Regarding `Nc1n[nH]c2ncc(-c3ccccc3)cc12` [SB-517081_KCGS], the potency estimated from few doses in assay [1] (setting [33]) was 1590 nM; in assay [8] (setting [33]) it was 1320 nM; in assay [9], 1630 nM.
`CCOc1cc(C(=O)N2CCC(N3CCN(C)CC3)CC2)ccc1Nc1ncc2c(n1)N(C1CCCC1)c1ccccc1C(=O)N2C` [ERK5-IN-1]: in assay [10], the potency estimated from few doses was 813 nM.
With `COC(=O)c1c(-c2ccccc2)c2cc(Br)ccc2c(=O)n1Cc1ccc(S(C)(=O)=O)cc1` [TPKI-100], in assay [11], the potency estimated from few doses was 1460 nM.
As for `CCS(=O)(=O)c1ccc(OC)c(Nc2nccc(-c3c(-c4cccc(NC(=O)c5c(F)cccc5F)c4)nn4ncccc34)n2)c1` [GSK326180A], the potency estimated from few doses in assay [2] (setting [32]) is 1390 nM.
On to `COc1cccc(-c2ccc3c(NC(=O)C4CC4)n[nH]c3n2)c1` [SB-710903], for which the results for the potency estimated from few doses in assay [12], in assay [13] and in assay [14] were 2020 nM, 1900 nM and 1640 nM, respectively.
Consider `Nc1nc(-c2nccs2)c(-c2ccnc3ccccc23)s1` [GW693542X], for which the potency estimated from few doses is 1860 nM in assay [15]; 1430 nM in assay [8] (compound concentrations: 100 nM and 1000 nM (sheet 'Samples'), CATDS: 0.27915457125427801); 2090 nM in [16]; 1750 nM in assay [17].
For `CS(=O)(=O)CCNCc1nc(-c2ccc3ncnc(Nc4ccc(F)c(Cl)c4)c3c2)cs1.Cl` [GW461104A], the potency estimated from few doses in assay [18] is 1190 nM.
On the same count and under the same terms, as for `CC(=O)N[C@@H](Cc1ccc(OP(=O)(O)O)cc1)C(=O)N[C@H]1CCC(=O)N2CCC[C@@H](C(=O)NC3CCc4ccccc43)N2C1=O` (stereo partly drawn) [RO0324438-000], the figure is 1220 nM.
`Cc1cc(NCC(c2ccccc2)c2ccccc2)nc(NCc2ccc(C(F)(F)F)cc2)n1` [GW497681X]: the potency estimated from few doses was 2040 nM in assay [19] (compound concentrations: 100 nM and 1000 nM (sheet 'Samples'), CATDS: 0.41943372694081998); 909 nM in assay [20].
For the compound `CCNC(=O)[C@@H]1CCCN2C(=O)CC[C@H](NC(=O)[C@H](Cc3ccc(OP(=O)(O)O)cc3)NC(C)=O)C(=O)N12` [RO0325851-000], the potency estimated from few doses in [19] (setting [33]) is 1840 nM.
On to `COc1ccc(-c2cc3c(C)nc(N)nc3n([C@H]3CC[C@H](O)CC3)c2=O)cn1` [PFE-PKIS_40], for which the potency estimated from few doses in [21] is 382 nM; in assay [22], 1550 nM; in [23], 96.5 nM; in assay [24], 875 nM; in assay [25], 1720 nM; in [26], 55.7 nM. Also, the potency estimated from few doses in assay [27] is 1.69 nM; in assay [28], 19.7 nM; in assay [29] it was 0.817 nM; in [30], 1.57 nM; in assay [31], 1260 nM.
